Hits are enriched below; roughly 6.5% of the tested compounds scored in any of these assays.
IL1B secr inh = qHTS for Inhibitors of Inflammasome Signaling: IL-1-beta AlphaLISA Primary Screen; 360,000 tested, 4.7% active; activity change, % at 57.5 µM; THP-1 LPS/ATP IL-1B secretion, AlphaLISA, 16 h; active compounds read low; in the data active means activity change below about -50%; inconclusive means mostly about -30% to -49%; further: on the % scale 0 is the no-effect control and ±100 the full control effect
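Secreted IL-1B measured by AlphaLISA bead assay after 16 h compound exposure of THP-1 cells; compounds (final up to 57.5 uM) added 1 h before LPS (250 ng/mL) and ATP (1.25 mM) stimulation; lower signal means less secretion.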
HT1080 IDH1KD tx = qHTS for induction of synthetic lethality in tumor cells producing 2HG: qHTS for the HT-1080-IDH1KD cell line | HT-1080 IDH1 knockdown viability, ATP luminescence, 48 h | Potency, µM (doses to about 46.1 µM), for the others: at the highest dose activity, negative = toxicity, actives largely listed as cytotoxic | 360,000 tested, 2% active;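 further: potency means the concentration at half of the fitted maximal effect; 0% = DMSO wells and -100% = cell-free medium wells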
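IDH1KD HT-1080 cells, 750/well, RPMI + 5% FBS; compound pinned after 2 h settling; 48 h, 37 °C; CellTiter-Glo luminescence; % activity normalised to DMSO and no-cell wells; curves fitted, classed by r2 and efficacy.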
HepG2 tox = qHTS for Inhibitors of TGF-b: Cytotox Counterscreen; HepG2 CAGA-GFP viability, ATP luminescence, 18 h; Potency, µM (highest dose often 46.1 µM), for inactives: at the top dose activity change, negative = cytotoxicity, most hits filed as cytotoxic; 410,000 tested, 0.76% active; AID 588856, 2011; further: potency means the concentration at half of the fitted maximal effect
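CellTiter-Glo luminescence gave cytotoxicity after 18 hours at 37 degrees C. The cells were HepG2 CAGA-GFP in 1% FBS DMEM, stimulated with 500 pg/mL TGF-beta after compound addition. %Activity was normalised to no-cell wells (complete cell-killing) and DMSO (no toxicity), and curves were fitted and classified.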
TGFb SMAD3 inh = qHTS for Inhibitors of TGF-b; HepG2 CAGA-GFP TGF-b/SMAD3 reporter, GFP fluorescence, 18 h; TGF-beta stimulated, 500 pg/mL final; Potency, µM (top dose mostly 46.1 µM), inactives show at the top dose activity, negative = inhibition, most hits filed as inhibitors; 410,000 tested, 1.2% active; AID 588855, 2011; further: potency means the concentration at half of the fitted maximal effect; on the % scale 0 is the no-effect control and ±100 the full control effect; nearly all actives have a fitted effect of over 65% in size
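Smad-responsive CAGA-GFP expression was quantified in HEPG2 cells exposed to compounds and 500 pg/mL final TGF-beta for 18 h at 37 degrees C; unstimulated wells defined full inhibition.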
HT1080NT lethal = qHTS for induction of synthetic lethality in tumor cells producing 2HG: qHTS for the HT-1080-NT fibrosarcoma cell line | HT-1080-NT fibrosarcoma viability, CellTiter-Glo ATP luminescence, 48 h | Potency, µM (top dose mostly 46.1 µM), inactives show at the top dose activity, negative = less viability, hits mostly cytotoxic | 360,000 tested, 1.6% active;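 further: NT is the 2HG producing partner of a matched IDH1 knockdown line; potency means the concentration at half of the fitted maximal effect; 0% = DMSO-treated cells and -100% = media-only wells without cells; nearly all actives have a fitted effect of over 55% in size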
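Viability by CellTiter-Glo luminescence after 48 h compound exposure at 37C of HT-1080-NT cells (750/well, RPMI, 5% FBS). % activity scaled between DMSO wells and medium-only wells, then curve-fitted and categorized by curve class.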
Giardia kill = Small Molecules that selectively kill Giardia lamblia: qHTS; Giardia lamblia trophozoite viability; activity change, % at 7.66 µM, hits read low; 340,000 tested, 0.15% active; AID 540267, 2011; in the data active means activity change below about -80%; inconclusive means between about -30% and that limit;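 further: parasites exposed to compound for two days anaerobically before the ATP read; on the % scale 0 is the no-effect control and ±100 the full control effect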
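Viability, read as ATP luminescence: trophozoites at 100 cells/well, compound added, 48 hrs anaerobic at 37 deg C, then 15-30 min room-temperature development before reading.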
* = called active by the depositor; [ ] = dose if it differs, or a comment. Unless noted, the call rests on the fitted dose curve; in most records, active means well fitted curve in the direction sought with a large enough effect; inconclusive means small, poorly fitted or top-dose-only effect, or another doubt; inactive means no such curve, though single readings can be large; an effect the other way counts as inactive or inconclusive.

`O=c1cc(SCc2ccccc2)nc[nH]1` gave IL1B secr inh -80*, HT1080 IDH1KD tx -5%, HepG2 tox -4%, TGFb SMAD3 inh -1%, HT1080NT lethal 1% and Giardia kill 13.
Screening CC1(C)Cc2c(sc(NC(=O)COc3ccc(Cl)cc3)c2C#N)C(C)(C)N1 returned IL1B secr inh -70*, HT1080 IDH1KD tx inconclusive, HepG2 tox -15%, TGFb SMAD3 inh 2%, HT1080NT lethal inconclusive and Giardia kill 2.
`CN(C)c1ccc(/C=C/c2c3ccccc3cc[n+]2[O-])cc1` gave HepG2 tox -8% and TGFb SMAD3 inh 3%.
Screening C=CCn1c(=O)/c(=C/c2ccc(Cl)cc2)s/c1=C(\C#N)c1nnc2n1CCCCC2 returned IL1B secr inh -79*, HT1080 IDH1KD tx -1%, HepG2 tox -38%, TGFb SMAD3 inh 0%, HT1080NT lethal -15% and Giardia kill 28.
For CCN(C(=O)c1cc2c(s1)-c1ccccc1OC2)c1cc(Cl)ccc1OC the results were HepG2 tox -19% and TGFb SMAD3 inh 8.9µM*.
Cc1ccccc1NC(=O)c1nc(S(C)(=O)=O)ncc1Cl was read as IL1B secr inh -98*, HT1080 IDH1KD tx 15µM*, HepG2 tox -119%, TGFb SMAD3 inh 16µM*, HT1080NT lethal 15µM* and Giardia kill -3.
For CCOC(=O)CCCCC(=O)c1[nH]c(=O)[nH]c1Cn1cnc2ccccc21 the results were IL1B secr inh -54*, HT1080 IDH1KD tx 4%, HepG2 tox -6%, TGFb SMAD3 inh -2%, HT1080NT lethal 4% and Giardia kill -17.
Screening COc1ccc(CC(N)c2csc(NC(=O)Nc3ccccc3-c3ccccc3)n2)cc1 (stereo unspecified) returned IL1B secr inh -58*, HT1080 IDH1KD tx -9%, HepG2 tox 16µM*, TGFb SMAD3 inh inconclusive and HT1080NT lethal 15µM*.
Screening CSc1nc2ccccc2c(=O)n1C1CCCCC1 returned IL1B secr inh 29, HT1080 IDH1KD tx -7%, HepG2 tox 0%, TGFb SMAD3 inh 1%, HT1080NT lethal -7% and Giardia kill 0.
`CCOc1ccccc1NC(=O)Nc1ccc2c(c1)CCC2` gave IL1B secr inh 5, HT1080 IDH1KD tx -1%, HepG2 tox -13%, TGFb SMAD3 inh -12%, HT1080NT lethal -1% and Giardia kill 22.
`CCOC(=O)c1[nH]c(=O)[nH]c1CSc1ccccn1` gave IL1B secr inh -3, HT1080 IDH1KD tx 18%, HepG2 tox -2%, TGFb SMAD3 inh 13%, HT1080NT lethal 7% and Giardia kill -18.
COc1ccc(NCc2ccc3c(c2)OCO3)cc1Cl was read as IL1B secr inh -93*, HT1080 IDH1KD tx 1%[9.24 µM], HepG2 tox -7%, TGFb SMAD3 inh 23%, HT1080NT lethal -24% and Giardia kill -9.
For COc1ccc(Cl)cc1NC(=O)CCCS(=O)(=O)c1nc(-c2ccc(OC)c(OC)c2)cc(C(F)(F)F)n1 the results were HepG2 tox 14µM* and TGFb SMAD3 inh 2.8µM*.
Oc1c(I)cc(I)c2cccnc12 was read as IL1B secr inh 20, HT1080 IDH1KD tx inconclusive, HepG2 tox -25%, TGFb SMAD3 inh -18%, HT1080NT lethal 3.7µM* and Giardia kill 9.
For CCOc1ccc2nc(NC(=O)c3ccco3)sc2c1 the results were IL1B secr inh -22, HT1080 IDH1KD tx 18µM*, HepG2 tox -52%, TGFb SMAD3 inh -6%, HT1080NT lethal 21µM* and Giardia kill -20.
For O=C1OC(=O)c2c(Br)c(Br)c(Br)c(Br)c21 the results were IL1B secr inh 25, HT1080 IDH1KD tx 16%, HepG2 tox -22%, TGFb SMAD3 inh 0%, HT1080NT lethal 19% and Giardia kill 5.
`Cc1ccc(/C=N/N2C(=S)SC(C)(C)C2N(O)C(=O)Nc2ccc([N+](=O)[O-])cc2)cc1` (stereo unspecified) gave IL1B secr inh -70*, HT1080 IDH1KD tx -19%, HepG2 tox -44%, TGFb SMAD3 inh inconclusive, HT1080NT lethal -2% and Giardia kill 18.
O=C(N/N=C/c1ccc(-c2cccc(C(F)(F)F)c2)o1)c1ccccc1Br was read as IL1B secr inh -13, HT1080 IDH1KD tx inconclusive, HepG2 tox -15%, TGFb SMAD3 inh 20µM*, HT1080NT lethal -19% and Giardia kill -24.
For COc1ccc(CCN=Cc2ccc(O)cc2)cc1OC the results were IL1B secr inh 24, HT1080 IDH1KD tx -2%, HepG2 tox 11%, TGFb SMAD3 inh -2%, HT1080NT lethal -10% and Giardia kill -8.
CCCCCCn1cnc2c(c1=O)c1nc3ccccc3nc1n2/N=C/c1ccco1 was read as IL1B secr inh -28, HT1080 IDH1KD tx 1%, HepG2 tox -11%, TGFb SMAD3 inh -1%, HT1080NT lethal 11% and Giardia kill 26.
COc1ccccc1N(CN1CCCC1=O)C(=O)COc1ccccc1 was read as IL1B secr inh 2, HT1080 IDH1KD tx -8%, HepG2 tox -28%, TGFb SMAD3 inh 0%, HT1080NT lethal 1% and Giardia kill -2.
`Cc1cccc2sc(N(CCCN(C)C)C(=O)CCc3ccccc3)nc12` gave IL1B secr inh -18, HT1080 IDH1KD tx 0%, HepG2 tox -110%, TGFb SMAD3 inh 13µM*, HT1080NT lethal -28% and Giardia kill 8.
Screening COc1ccccc1CNC(=O)CCNS(=O)(=O)/C=C/c1ccc(C)cc1 returned IL1B secr inh -55*, HT1080 IDH1KD tx 3%, HepG2 tox -11%, TGFb SMAD3 inh -23%, HT1080NT lethal 3% and Giardia kill 14.

Assay outcomes from PubChem.
